In PubChem BioAssay:

Target: Tumor necrosis factor receptor superfamily member 10B (Homo sapiens) (UniProt O14763)
Test: viability loss of caspase-8 NB7 cells with TRAIL – with/without TRAIL, luminescence panel, confirmation (AID 651596)
Conditions: NB7 neuroblastoma + caspase-8, TRAIL sensitization, NB7 Caspase-8, with TRAIL, mean of runs, at 10 µM, stronger effect = higher value

Chain of Tumor necrosis factor receptor superfamily member 10B (Homo sapiens) (O14763 whole entry, looked up): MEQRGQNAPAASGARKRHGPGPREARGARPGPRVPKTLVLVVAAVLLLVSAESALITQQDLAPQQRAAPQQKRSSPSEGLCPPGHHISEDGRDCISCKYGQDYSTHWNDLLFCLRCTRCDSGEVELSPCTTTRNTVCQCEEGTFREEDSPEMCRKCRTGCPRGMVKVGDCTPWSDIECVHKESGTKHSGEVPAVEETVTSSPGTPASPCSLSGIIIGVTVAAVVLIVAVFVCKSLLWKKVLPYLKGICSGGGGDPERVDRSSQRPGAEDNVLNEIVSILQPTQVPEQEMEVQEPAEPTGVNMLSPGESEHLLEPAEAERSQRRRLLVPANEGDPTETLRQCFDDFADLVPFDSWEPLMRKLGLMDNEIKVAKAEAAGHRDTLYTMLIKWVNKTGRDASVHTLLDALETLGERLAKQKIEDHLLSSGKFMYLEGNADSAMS

Row | SMILES | activity
1 | Cc1ccc(-c2cc(-c3ccccc3)no2)c(O)c1 | 71.8%
2 | Cc1ccc(N(NC(=O)C(O)(c2ccccc2)c2ccccc2)C(=O)CCl)cc1 | 98.5%
3 | Cc1ccc(C(=O)N/C(=C\c2ccc(-c3ccccc3[N+](=O)[O-])o2)C(=O)NCCCN2CCOCC2)cc1 | 24.6%
4 | C=C(C)c1cc2c(ccc3ccc(=O)oc32)o1 | 92.6%
5 | Cc1cccc(NC(=O)CCc2ccc(N3C(N)=NC(N)=NC3(C)C)cc2)c1 | 81.3%
6 | Cc1ccc2oc(-c3ccccc3)c(C(=O)O)c(=O)c2c1 | 29.9%
7 | NC(=S)NN=C1c2ccccc2-c2c(F)c(F)c(F)c(F)c21 | 72.1%
8 | COc1cccc(C(=O)Nc2nc3ccccc3[nH]2)c1 | 91%
9 | O=C(NC(=S)N1CCN(c2ccc(C(F)(F)F)cc2[N+](=O)[O-])CC1)c1cccs1 | 60.9%
10 | O=[N+]([O-])c1ccc(/C=C/c2ccc3ccccc3n2)cc1 | 70.2%
11 | COc1ccc(C2NN=C(c3ccc(C)cc3)S2)cc1 (centres undefined) | 51.8%
12 | C=CCn1c2ccccc2c(=O)c2cc(C#CC3(O)CCCCC3)ccc21 | 83.7%
13 | C=C(C)[C@@H]1C2=CC(C(=O)OC)=C(C[C@H](C(=C)C)[C@H]3O[C@H]3C3=C[C@H]1OC3=O)O2 | 72.2%
14 | O=C(N/N=C\c1ccc(CNS(=O)(=O)c2ccc(Cl)cc2)o1)C(=O)Nc1ccc(Oc2ccccc2)cc1 | 79.5%
15 | Cc1ccc(/C=C/C2=NN(C)C(=O)CC2)cc1 | 46.6%
16 | CC(C)(C)c1ccc(/C=N/NC(=O)c2ccccn2)cc1 | 83.5%
17 | C/C(=N\NC(=O)c1ccc(Cl)cc1)c1cccs1 | 80.1%
18 | Cc1ccc(C(=O)Nc2nc3c(s2)CCCC3)o1 | 70.4%
19 | Cc1csc(C(C#N)C(=O)c2cc3ccccc3o2)n1 (centres undefined) | 57.3%
20 | Cc1cccc2sc(NNC(=O)c3ccc(S(=O)(=O)N4CCCC(C)C4)cc3)nc12 (centres undefined) | 51.8%

Row | SMILES | activity
21 | O=c1c(-c2ccc3c(c2)OCCO3)coc2cc(OC3OC(CO)C(O)C(O)C3O)ccc12 (centres undefined) | 51.8%
22 | O=c1c2ccccc2oc2ccc(C#CC3(O)CCCCC3)cc12 | 86.2%
23 | Cc1ccc2nc(-c3ccncc3)cc(C(=O)Nc3ccncc3)c2c1 | 19.9%
24 | CC(C)c1nnc(NC(=O)c2c(O)c3cccc4c3n(c2=O)CCC4)s1 | 43.6%
25 | CCOc1ccc(/C=C2\CCc3ccccc3C2=O)cc1 | 83.2%
26 | O=C(/C(=C/c1ccc(Cl)cc1)c1nc2ccccc2[nH]1)c1ccccc1 | 84.1%
27 | CCOC(=O)C1=C(C)OC(=Cc2ccc(OC)cc2)C1=O | 70.6%
28 | Cc1ccsc1C(=O)Nc1ccc2c(c1)OCCO2 | 53.2%
29 | CCC(C)c1ccc2oc(-c3ccc(NC(=O)Cn4cnc5c(=O)n(C)c(=O)n(C)c54)cc3)nc2c1 (centres undefined) | 85.3%
30 | O=C(Nc1cccc(O)c1)c1cc(-c2ccccc2Cl)on1 | 82.2%
31 | C[n+]1c(-c2ccccc2)cc2c(=Cc3ccccc3)c3ccccc3n21 | 73.1%
32 | C/C(=N\NC(=O)c1nn(C)c(C)c1Br)c1cccc(NC(=O)c2ccc(F)cc2)c1 | 46%
33 | COc1ccc(C(=O)Nc2nnc(SCC(=O)NCc3ccco3)s2)c(OC)c1 | 65.7%
34 | CCOc1ccc2nc(NC(=O)CN3CCC(n4nnc5cc(C(F)(F)F)ccc54)CC3)sc2c1 | 69%
35 | C=C1CC2(CC(c3ccccc3)OC(c3ccccc3)C2)OC1=O (centres undefined) | 47%
36 | CCOC(=O)Cc1csc(NC(=O)c2cc3c(s2)CCCC3)n1 | 56.7%
37 | Cn1cnc([N+](=O)[O-])c1Sc1nc(N)nc2c1ncn2C1CC(O)C(CO)O1 (centres undefined) | 68.8%
38 | CN(C)C=Nc1ccc2nc3c(cc2c1)[nH]c1ccccc13 | 76.7%
39 | NNc1nc(-c2ccccc2)nc2sc3c(c12)CCCC3 | 57.2%
